Where a name gives a salt, the structure may show the parent alone.
system: PBMC-derived induced microglia-like cells (piMGLC); test: synaptosome phagocytic index relative to DMSO control (fraction of DMSO); higher = more phagocytosis; conditions: concentration: 10 uM (2 uM for compounds listed in Table S2); pretreatment time: 24 h; assay time: 3 h
Experimental: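 PBMC-derived induced microglia-like cells (piMGLCs) in 96-well plates were pretreated for 24 h with CNS-penetrant library compounds (MedChemExpress HY-L028), mostly at 10 uM; Table S2 lists 9 compounds at 2 uM. pHrodo-Red-labelled human iPSC-neuron synaptosomes (3 ug/well) were then added for 3 h, and cells were fixed and imaged by confocal microscopy. Phagocytic index (synaptosome area / cell count, CellProfiler) is a mean over 3 replicate wells on different plates, normalized to the DMSO control. Compounds leaving <10% of DMSO cell count were marked toxic and given no value.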

Row | Structure (SMILES) | synaptosome phagocytic index
1 | CC(=O)Oc1ccccc1C(=O)O [Aspirin] | 0.579
2 | CCCN(CCC)S(=O)(=O)c1ccc(C(=O)O)cc1 [Probenecid] | 0.701
3 | Cc1ccc(C(=O)c2cc(O)c(O)c([N+](=O)[O-])c2)cc1 [Tolcapone] | 0.526
4 | COc1cc2ncnc(Nc3ccc(F)c(Cl)c3)c2cc1OCCCN1CCOCC1 [Gefitinib] | 1.24
5 | CCc1cc2c(cc1N1CCC(N3CCOCC3)CC1)C(C)(C)c1[nH]c3cc(C#N)ccc3c1C2=O [Alectinib] | 0.538
6 | C[C@H](C(=O)O)c1cccc(C(=O)c2ccccc2)c1 [S-(+)-Ketoprofen] | 0.724
7 | CN1[C@@H]2CC[C@H]1C[C@@H](OC(c1ccccc1)c1ccccc1)C2 [Benztropine_(mesylate)] | 0.833
8 | CCCN[C@H]1CCc2nc(N)sc2C1 [Pramipexole_(dihydrochloride)] | 0.906
9 | CC(CN(C)C)CN1c2ccccc2CCc2ccccc21 (stereo not given) [Trimipramine_(maleate)] | 0.449
10 | O=C1N[C@@H](Cc2cnc[nH]2)C(=O)N2CCC[C@@H]12 [Cyclo(his-pro)_(TFA)] | 0.449
11 | COc1ccc(OCCN2CCN(C(=O)c3cc4ccccc4[nH]3)CC2)cc1 | 1.22
12 | O=c1[nH]c2cc(Cl)ccc2c(O)c1-c1cccc(Oc2ccccc2)c1 | 1.18
13 | OC(CCN1CCCCC1)(c1ccccc1)C1CCCCC1 (stereo not given) [Trihexyphenidyl_(hydrochloride)] | 1.24
14 | COc1cc2/c(=N/c3ccc(Br)cc3F)nc[nH]c2cc1OCC1CCN(C)CC1 [Vandetanib] | 0.248
15 | CC(=O)c1c(C)c2cnc(Nc3ccc(N4CCNCC4)cn3)nc2n(C2CCCC2)c1=O [Palbociclib_(isethionate)] | 0.421
16 | COc1cc2ncnc(Nc3ccc(F)c(Cl)c3)c2cc1NC(=O)/C=C/CN1CCCCC1 [Dacomitinib] | 1.26
17 | COCCOC(=O)C1=C(C)NC(C)=C(C(=O)OC(C)C)C1c1cccc([N+](=O)[O-])c1 (stereo not given) [Nimodipine] | 0.85
18 | Nc1ccn([C@@H]2O[C@H](CO)[C@@H](O)[C@@H]2O)c(=O)n1 [Cytarabine] | 0.44
19 | COc1cccc2c1C(=O)c1c(O)c3c(c(O)c1C2=O)C[C@@](O)(C(=O)CO)C[C@@H]3O[C@H]1C[C@H](N)[C@@H](O)[C@H](C)O1 [Epirubicin_(hydrochloride)] | 0.904
20 | Cn1cnc2c(F)c(Nc3ccc(Br)cc3Cl)c(C(=O)NOCCO)cc21 [Selumetinib] | 0.811

Row | Structure (SMILES) | synaptosome phagocytic index
21 | CC1=NN(c2ccccc2)C(=O)C1 [Edaravone] | 0.555
22 | Nc1cccc2c1C(=O)N(C1CCC(=O)NC1=O)C2=O (stereo not given) [Pomalidomide] | 0.545
23 | CS(=O)(=O)c1ccc(C(=O)Nc2ccc(Cl)c(-c3ccccn3)c2)c(Cl)c1 [Vismodegib] | 0.948
24 | CN1CCN(C2=Nc3ccccc3Oc3ccc(Cl)cc32)CC1 [Loxapine] | 0.272
25 | CCc1cc(F)c2nc(N3CCC(NC4CCOCC4)CC3)c(-c3nc(C)no3)c(C)c2c1 | 1.21
26 | CS(=O)(=O)CCNCc1ccc(-c2ccc3ncnc(Nc4ccc(OCc5cccc(F)c5)c(Cl)c4)c3c2)o1 [Lapatinib_(ditosylate)] | 0.126
27 | CC(=O)[C@H]1CC[C@H]2[C@@H]3CCC4=CC(=O)CC[C@]4(C)[C@H]3CC[C@]12C [Progesterone] | 0.761
28 | CC(C)(C)CCN1C[C@@H]2C(CNC(=O)c3cc(Cl)cc(Cl)c3)[C@@H]2C1 (stereo not given in full) | 0.191
29 | CN1CCN2c3ncccc3Cc3ccccc3C2C1 (stereo not given) [Mirtazapine] | 1.1
30 | CN(C)CCc1c[nH]c2ccc(Cn3cncn3)cc12 [Rizatriptan_(benzoate)] | 1.11
31 | N[C@H](C(=O)O)[C@H](O)c1ccc(O)c(O)c1 [Droxidopa] | 0.507
32 | COc1cc(C(=O)Nc2cc(OC(F)(F)F)ccc2-n2cncn2)ccc1OCC1CC1 | 0.921
33 | C#Cc1cccc(Nc2ncnc3cc(OCCOC)c(OCCOC)cc23)c1 [Erlotinib_(Hydrochloride)] | 0.391
34 | N#Cc1ccc2[nH]cc(CCCCN3CCN(c4ccc5oc(C(N)=O)cc5c4)CC3)c2c1 [Vilazodone] | 0.195
35 | O=NN(CCCl)C(=O)NC1CCCCC1 [Lomustine] | 0.897
36 | CO/N=C(\C(=O)N[C@@H]1C(=O)N2C(C(=O)O)=C(COC(C)=O)CS[C@H]12)c1csc(N)n1 [Cefotaxime_(sodium_salt)] | 0.951
37 | CN(C)CC(c1ccc(O)cc1)C1(O)CCCCC1 (stereo not given) [Desvenlafaxine_(succinate_hydrate)] | 1.11
38 | CCN(CC)CC(=O)Nc1c(C)cccc1C [Lidocaine_(hydrochloride)] | 0.925
39 | CNCC[C@@H](Oc1ccccc1C)c1ccccc1 [Atomoxetine_(hydrochloride)] | 1.16
40 | CN1CC[C@H](c2c(O)cc(O)c3c(=O)cc(-c4ccccc4Cl)oc23)[C@H](O)C1 [Flavopiridol] | 0.936
